Screens from PubChem.
Compounds with a hit are over-represented: about 4.2% of the library has one in this group of screens.
S1P4 antagonist = blocks the human S1P4 receptor; O95977; S1P4-expressing cells, antagonist mode, reporter read-out; inhibition, % at 4.98 µM; 0.26% of 220,000 active; AID 1510; in the data active = inhibition above about 29%;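 note: 0% = wells stimulated with agonist and 100% = vehicle wells without agonist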
Target sequence (O95977 whole entry, looked up): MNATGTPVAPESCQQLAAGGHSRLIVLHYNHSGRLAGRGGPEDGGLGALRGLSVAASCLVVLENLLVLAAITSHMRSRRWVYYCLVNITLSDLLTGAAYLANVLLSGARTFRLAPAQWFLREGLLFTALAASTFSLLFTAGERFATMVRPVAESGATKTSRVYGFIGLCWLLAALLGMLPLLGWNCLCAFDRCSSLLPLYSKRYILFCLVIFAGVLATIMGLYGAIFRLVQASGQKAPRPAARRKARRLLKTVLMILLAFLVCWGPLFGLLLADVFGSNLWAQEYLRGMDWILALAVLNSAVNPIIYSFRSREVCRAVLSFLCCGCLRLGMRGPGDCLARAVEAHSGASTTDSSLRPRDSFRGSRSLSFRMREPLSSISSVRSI
Hsp70 activator = switches on Hsp70 transcription | AID 1203 | 0.04% of 200,000 active | HeLa Hsp70 promoter luciferase reporter, luminescence; scaled: vehicle 0, proteasome-inhibitor control 100% | activation, % at 10 µM;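 active = activation above the mean across all tested compounds plus 3 SD, cutoff set per campaign, cut at about 5.5% in these data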;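 note: 100% = MG132 at 30 µM as the positive control and 0% = DMSO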
S1P4 agonist = activates the human S1P4 receptor; activation, % at 4.98 µM; 0.35% of 220,000 active; AID 1509; O95977; S1P4-expressing cell line, agonist reporter assay; in the data active = activation above about 11%;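 note: 0% = DMSO vehicle and 100% = reference agonist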
CHOP inhibitor = inhibitors of CHOP induction in ER stress response. CHO-K1 CHOP-promoter luciferase, tunicamycin-induced, 15-18 h. inhibition, % at 10 µM. 3.8% of 220,000 active. AID 2732;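 active = compounds that reduced the stress-induced luciferase reporter signal by more than about 70% of percent inhibition, limit read from the data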;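 note: 0% = tunicamycin plus vehicle and 100% = wells without tunicamycin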
Starred values were filed as active, the others as inactive; x = not tested or not shown.

SMILES | S1P4 antagonist | Hsp70 activator | S1P4 agonist | CHOP inhibitor
O=C(Nc1ccccc1)Nc1nncs1 | 8 | 0 | 0 | 16
Nc1nnc(-c2ccc(F)cc2)s1 | 2 | 0 | 0 | 49
CCN1CCc2c(sc(NC(=O)Nc3ccc(Cl)c(Cl)c3)c2C(N)=O)C1 | -7 | 0 | 0 | 70*
COc1ccc(CC(=O)NNS(=O)(=O)c2ccc(F)cc2)cc1OC | 6 | 0 | 1 | 0
CCOC(=O)c1c(C)nc2ccc(Cl)cc2c1-c1ccccc1 | -24 | 0 | 0 | 82*
CN(C)c1nn(C(=O)Nc2cccc(C(F)(F)F)c2)cc1-c1ccccc1 | -7 | 1 | 2 | 90*
O=C(c1ccc(Cl)c([N+](=O)[O-])c1)N(Cc1ccc(F)cc1)C1CCS(=O)(=O)C1 (stereo unspecified) | -2 | x | -2 | -27
Cc1ccc(N2CC(C(=O)Nc3nnc(SCC(=O)Nc4nc(C)cs4)s3)CC2=O)cc1 (stereo unspecified) | -29 | 0 | 1 | 71*
CC(=O)Nc1cccc(NC(=O)CSc2ncc(-c3ccc(Cl)cc3)n2Cc2ccco2)c1 | 9 | 0 | 1 | 88*
CNC(=O)CSc1nnnn1-c1cc(C)ccc1C | -33 | 0 | 4 | 24
CCCCCCCC(=O)N/N=C(\C)c1ccc(N)cc1 | -7 | 0 | 1 | 0
Cc1cc(C)c(OCC(=O)Nc2nc3ccccc3[nH]2)c(C)c1 | -8 | 0 | 1 | 10
Cc1n[nH]c(C)c1N1C(=O)c2cccc3cc(Br)cc(c23)C1=O | 2 | -1 | -2 | 18
Cc1nn(-c2ccccc2)c2nc(-c3ccncc3)cc(C(=O)NCc3ccco3)c12 | 3 | 0 | 0 | 72*
CCOc1cc([C@@H]2C[C@H]3CN(c4ccccc4)C(=O)[C@]34CCCN24)ccc1OC | -7 | 0 | 0 | 84*
CCCCCNc1nc(-c2ccccc2)nc(-n2ccnc2)n1 | -3 | 0 | -1 | 72*
CC(C)(C)C1CCC2(CC1)SCC(=O)N2c1ccccc1 (stereo unspecified) | -7 | 0 | -1 | 77*
NC(=O)CC(NC(=O)Cc1cccc2ccccc12)c1ccc(NC2CCCCCCC2)c([N+](=O)[O-])c1 (stereo unspecified) | x | x | x | 75*
CCCN(Cc1cc2cc(C)ccc2[nH]c1=O)C(=O)c1cccc(OC)c1 | -1 | 0 | -4 | 31
Cc1ccc(NC(=O)CCC(=O)c2ccc(F)cc2)cc1Cl | -15 | 0 | 1 | 79*
Cc1ccc(-c2nc(N)sc2C)cc1 | -15 | 0 | 1 | -8
CCn1c(=O)cc(OCC(=O)N2CCc3ccccc32)c2ccccc21 | -4 | 0 | -1 | 85*
CCC(=O)N1CCN(c2cc(C)ccc2C)CC1 | 1 | 0 | 1 | 15
CC(C)(C)c1csc(NC(=O)Nc2ccccc2)n1 | -7 | 0 | 1 | 76*
CC1(C)Cc2nc3sc4c(N(CCO)CCO)ncnc4c3cc2CO1 | -1 | 0 | -2 | -38
SMILES | S1P4 antagonist | Hsp70 activator | S1P4 agonist | CHOP inhibitor
CCCC(=O)OC(C(=O)Nc1cc(C(F)(F)F)ccc1Cl)c1ccccc1 (stereo unspecified) | 14 | 0 | 0 | 27
O=C(NC1CCCCC1)C(c1ccc(F)cc1)N(Cc1cccs1)C(=O)CN1C(=O)c2ccccc2S1(=O)=O (stereo unspecified) | -14 | 0 | 0 | 91*
CCOc1ccc(N2C(=O)CC(Sc3nc(C)cc(C)n3)C2=O)cc1 (stereo unspecified) | 6 | 0 | 0 | 21
CCOc1ccc(N=C2SC(C(=O)Nc3ccccc3C#N)C(N)=C2C(=O)Nc2ccc(Cl)cc2)cc1 (stereo unspecified) | -1 | 0 | 1 | 76*
O=C(NNC1=Nc2cccc3cccc1c23)c1ccccc1Br | -11 | 0 | 1 | 90*
CC(c1ccco1)N(C(=O)C12CC3(C)CC(C)(CC(C)(C3)C1)C2)c1ccccn1 (stereo unspecified) | -8 | 0 | -2 | 86*
c1ccc(N2CCN(c3nnnn3-c3ccccc3)CC2)cc1 | -11 | 0 | -1 | 26
CC(C)Cn1c(=O)c(C(=O)Nc2ccccc2S(N)(=O)=O)c(O)c2ccccc21 | -8 | 0 | 0 | 73*
COC(=O)CN1C(=S)N(c2ccc(Cl)cc2)C(=O)C1CC(=O)Nc1ccc(Cl)cc1 (stereo unspecified) | 0 | 0 | 0 | 91*
O=S(=O)(/N=C/c1ccccc1O)c1cccs1 | -16 | 0 | 0 | 22
N/C(=N\NC(=O)c1ccc(Cl)cc1)c1cnccn1 | 2 | x | 0 | -17
